# Results reported in article PMC7862700, “An all-to-all approach to the identification of sequence-specific readers for epigenetic DNA modifications on cytosine”.
# Columns and labels:
# Test in all cases: DAPPL (digital affinity profiling via proximity ligation, sequencing); 10 mM Tris-HCl pH 7.5, 50 mM NaCl, 1 mM DTT, 4% glycerol, room temperature, 30 min; GST-TFs on glutathione beads, 16-mer random dsDNA library, 0.1% formaldehyde crosslink after washing; high values mean tight binding
# Settings in all cases: protein: recombinant; tags: N-terminal GST; dsDNA, one strand shown
# [1] = target: T1, ERG (Homo sapiens, UniProt P11308 1-479)
# T1 sequence: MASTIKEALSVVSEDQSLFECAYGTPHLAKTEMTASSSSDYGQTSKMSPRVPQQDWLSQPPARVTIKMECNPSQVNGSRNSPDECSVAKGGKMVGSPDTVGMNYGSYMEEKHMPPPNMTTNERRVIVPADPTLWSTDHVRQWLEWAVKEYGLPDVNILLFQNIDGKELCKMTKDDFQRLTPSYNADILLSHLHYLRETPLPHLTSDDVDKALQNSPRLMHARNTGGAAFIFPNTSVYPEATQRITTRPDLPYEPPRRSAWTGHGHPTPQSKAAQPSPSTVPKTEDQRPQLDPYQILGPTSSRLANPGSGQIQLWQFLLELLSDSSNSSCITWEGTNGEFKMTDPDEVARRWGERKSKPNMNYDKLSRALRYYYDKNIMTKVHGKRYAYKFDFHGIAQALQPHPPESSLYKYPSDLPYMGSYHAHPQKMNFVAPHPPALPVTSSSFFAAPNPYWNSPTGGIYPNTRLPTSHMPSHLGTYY
# Summary of the method: (§1)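 A tag-only sample was pooled with DNA-barcoded human transcription factors that had been expressed in yeast as GST fusions and captured on glutathione beads. The pools were incubated for 30 min at room temperature with 200 nmole of a random double-stranded 16-mer DNA library in Tris/NaCl/DTT/glycerol buffer, then washed, crosslinked with 0.1% formaldehyde, proximity-ligated (BsaI/T4 ligase, 1 h, 37 °C), PCR-amplified and sequenced on an Illumina NextSeq500. Binding signal is each hexamer's read frequency for a factor divided by its frequency for the tag-only sample.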
# [2] = target: T2, EHF (Homo sapiens, UniProt Q9NZC4 1-300)
# T2 sequence: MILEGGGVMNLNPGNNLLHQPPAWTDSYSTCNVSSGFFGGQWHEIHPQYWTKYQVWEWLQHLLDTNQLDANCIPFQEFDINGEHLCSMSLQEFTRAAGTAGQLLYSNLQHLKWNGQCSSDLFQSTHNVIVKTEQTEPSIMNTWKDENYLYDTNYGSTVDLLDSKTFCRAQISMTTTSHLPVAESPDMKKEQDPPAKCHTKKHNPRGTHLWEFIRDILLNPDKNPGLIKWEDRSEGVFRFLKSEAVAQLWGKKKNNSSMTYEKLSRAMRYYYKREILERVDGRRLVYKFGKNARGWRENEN
# Summary of the method: as §1
# [3] = target: SPIB (Homo sapiens, UniProt Q01892 1-262)
# Summary of the method: as §1
# [4] = target: ETV5 (Homo sapiens, UniProt P41161 1-510)
# Summary of the method: as §1
# [5] = target: ETV1 (Homo sapiens, UniProt P50549 1-477)
# Summary of the method: as §1
# [6] = target: T3, ETV3L (Homo sapiens, UniProt Q6ZN32 1-361)
# T3 sequence: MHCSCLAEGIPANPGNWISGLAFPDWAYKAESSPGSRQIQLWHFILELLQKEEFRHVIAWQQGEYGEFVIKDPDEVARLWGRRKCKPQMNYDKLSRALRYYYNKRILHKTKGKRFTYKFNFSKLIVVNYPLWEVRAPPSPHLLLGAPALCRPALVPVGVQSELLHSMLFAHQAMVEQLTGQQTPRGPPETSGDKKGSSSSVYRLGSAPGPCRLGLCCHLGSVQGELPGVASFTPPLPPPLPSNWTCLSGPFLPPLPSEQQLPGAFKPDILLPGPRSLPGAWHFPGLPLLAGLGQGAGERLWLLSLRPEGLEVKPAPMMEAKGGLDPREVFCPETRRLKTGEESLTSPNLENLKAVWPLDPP
# Summary of the method: as §1
# [7] = target: T4, ETS2 (Homo sapiens, UniProt P15036 1-469)
# T4 sequence: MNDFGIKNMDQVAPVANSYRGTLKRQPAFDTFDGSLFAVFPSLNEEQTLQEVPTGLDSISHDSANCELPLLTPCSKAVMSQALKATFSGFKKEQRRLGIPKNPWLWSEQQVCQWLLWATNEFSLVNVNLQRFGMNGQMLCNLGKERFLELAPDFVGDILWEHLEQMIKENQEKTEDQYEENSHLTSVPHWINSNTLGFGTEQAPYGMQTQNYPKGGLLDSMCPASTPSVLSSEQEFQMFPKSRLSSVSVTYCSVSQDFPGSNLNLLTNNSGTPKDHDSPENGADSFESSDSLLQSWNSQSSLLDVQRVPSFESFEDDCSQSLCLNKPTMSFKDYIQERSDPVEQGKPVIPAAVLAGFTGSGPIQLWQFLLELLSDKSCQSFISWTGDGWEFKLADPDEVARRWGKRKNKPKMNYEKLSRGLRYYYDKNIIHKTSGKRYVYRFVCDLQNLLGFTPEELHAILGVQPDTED
# Summary of the method: as §1
# [8] = target: T5, SPDEF (Homo sapiens, UniProt O95238 1-335)
# T5 sequence: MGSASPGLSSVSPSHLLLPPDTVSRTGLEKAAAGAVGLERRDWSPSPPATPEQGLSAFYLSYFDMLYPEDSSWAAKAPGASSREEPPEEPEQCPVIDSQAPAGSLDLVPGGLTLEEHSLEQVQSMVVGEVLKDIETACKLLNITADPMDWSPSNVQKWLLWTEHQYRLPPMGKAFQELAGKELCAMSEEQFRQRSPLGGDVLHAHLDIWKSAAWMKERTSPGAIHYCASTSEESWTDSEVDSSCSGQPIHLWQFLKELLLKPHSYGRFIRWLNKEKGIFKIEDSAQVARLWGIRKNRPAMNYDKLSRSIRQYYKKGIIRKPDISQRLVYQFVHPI
# Summary of the method: as §1
# [9] = target: T6, ETV7 (Homo sapiens, UniProt Q9Y603 1-341)
# T6 sequence: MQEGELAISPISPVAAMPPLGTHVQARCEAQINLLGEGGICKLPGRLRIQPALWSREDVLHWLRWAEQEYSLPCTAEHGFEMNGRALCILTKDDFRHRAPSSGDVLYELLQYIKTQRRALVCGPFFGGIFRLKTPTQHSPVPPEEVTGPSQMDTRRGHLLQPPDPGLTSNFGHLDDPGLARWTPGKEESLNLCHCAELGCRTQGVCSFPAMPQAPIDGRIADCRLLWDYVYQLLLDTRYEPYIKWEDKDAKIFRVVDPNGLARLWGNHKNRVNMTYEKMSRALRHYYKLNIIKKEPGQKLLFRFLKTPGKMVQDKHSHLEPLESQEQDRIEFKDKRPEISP
# Summary of the method: as §1
# [10] = target: T7, ETV3 (Homo sapiens, UniProt P41162-2 1-143)
# T7 sequence: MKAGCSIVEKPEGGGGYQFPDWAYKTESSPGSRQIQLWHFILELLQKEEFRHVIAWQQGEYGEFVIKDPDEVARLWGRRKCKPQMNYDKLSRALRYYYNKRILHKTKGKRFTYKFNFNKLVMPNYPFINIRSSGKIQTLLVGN
# Summary of the method: as §1
# [11] = target: ETV6 (Homo sapiens, UniProt P41212 1-452)
# Summary of the method: as §1
# Chain of ETV1 (P50549 whole entry): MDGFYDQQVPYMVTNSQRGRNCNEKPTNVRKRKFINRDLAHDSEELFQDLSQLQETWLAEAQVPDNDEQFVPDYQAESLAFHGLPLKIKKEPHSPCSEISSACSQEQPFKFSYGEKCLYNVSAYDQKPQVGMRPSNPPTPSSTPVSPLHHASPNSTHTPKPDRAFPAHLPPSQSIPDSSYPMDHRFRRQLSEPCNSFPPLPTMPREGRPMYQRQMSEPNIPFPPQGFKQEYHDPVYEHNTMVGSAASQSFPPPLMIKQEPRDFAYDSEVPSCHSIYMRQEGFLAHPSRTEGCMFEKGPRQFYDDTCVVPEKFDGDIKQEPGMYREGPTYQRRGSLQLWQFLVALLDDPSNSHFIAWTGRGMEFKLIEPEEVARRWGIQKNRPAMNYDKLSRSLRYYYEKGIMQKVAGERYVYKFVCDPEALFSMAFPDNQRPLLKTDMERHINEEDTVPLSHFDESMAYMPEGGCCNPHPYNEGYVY
# Chain of SPIB (Q01892 whole entry): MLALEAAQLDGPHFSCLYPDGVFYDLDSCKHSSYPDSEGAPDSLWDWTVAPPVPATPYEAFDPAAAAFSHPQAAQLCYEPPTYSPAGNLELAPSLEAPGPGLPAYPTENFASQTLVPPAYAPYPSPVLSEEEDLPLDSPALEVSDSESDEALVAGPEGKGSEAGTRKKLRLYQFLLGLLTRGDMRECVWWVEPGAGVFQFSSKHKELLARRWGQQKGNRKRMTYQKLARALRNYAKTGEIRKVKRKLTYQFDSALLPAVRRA
# Chain of ETV5 (P41161 whole entry): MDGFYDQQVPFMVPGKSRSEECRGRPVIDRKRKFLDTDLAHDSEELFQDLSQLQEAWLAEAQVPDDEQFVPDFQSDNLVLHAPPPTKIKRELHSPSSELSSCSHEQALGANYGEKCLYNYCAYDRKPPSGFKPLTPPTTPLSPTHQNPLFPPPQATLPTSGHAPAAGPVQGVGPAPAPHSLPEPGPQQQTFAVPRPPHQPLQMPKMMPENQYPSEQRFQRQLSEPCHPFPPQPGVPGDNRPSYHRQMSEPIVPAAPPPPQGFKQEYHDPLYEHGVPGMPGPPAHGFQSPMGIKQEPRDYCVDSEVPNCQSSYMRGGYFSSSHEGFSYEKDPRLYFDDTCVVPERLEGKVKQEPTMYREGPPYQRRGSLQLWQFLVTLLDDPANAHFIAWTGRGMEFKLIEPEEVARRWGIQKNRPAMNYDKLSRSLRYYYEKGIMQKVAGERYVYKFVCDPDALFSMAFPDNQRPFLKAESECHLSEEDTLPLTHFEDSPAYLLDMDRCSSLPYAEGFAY
# Chain of ETV6 (P41212 whole entry): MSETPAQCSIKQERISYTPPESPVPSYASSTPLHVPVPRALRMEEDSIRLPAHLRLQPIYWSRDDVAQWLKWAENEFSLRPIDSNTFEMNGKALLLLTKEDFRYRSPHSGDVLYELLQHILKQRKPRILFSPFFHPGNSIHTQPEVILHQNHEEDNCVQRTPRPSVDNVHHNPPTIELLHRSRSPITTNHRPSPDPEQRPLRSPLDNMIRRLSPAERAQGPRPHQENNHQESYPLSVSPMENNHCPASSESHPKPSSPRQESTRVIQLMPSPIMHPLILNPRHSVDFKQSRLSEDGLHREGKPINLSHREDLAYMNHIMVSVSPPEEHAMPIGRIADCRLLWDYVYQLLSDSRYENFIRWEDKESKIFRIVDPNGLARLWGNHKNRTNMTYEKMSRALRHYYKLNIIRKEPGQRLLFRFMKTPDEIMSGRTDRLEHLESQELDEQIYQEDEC
sequence,measurement,setting,value
AGGATG,binding signal,[1],"1.1 fold enrichment (6-mer frequency, TF over GST control)"
same,binding signal,[2],"1.09 fold enrichment (6-mer frequency, TF over GST control)"
same,binding signal,[3],"1.1 fold enrichment (6-mer frequency, TF over GST control)"
same,binding signal,[4],"1.09 fold enrichment (6-mer frequency, TF over GST control)"
same,binding signal,[5],"1.05 fold enrichment (6-mer frequency, TF over GST control)"
same,binding signal,[6],"1.06 fold enrichment (6-mer frequency, TF over GST control)"
same,binding signal,[7],"1.07 fold enrichment (6-mer frequency, TF over GST control)"
same,binding signal,[8],"1.51 fold enrichment (6-mer frequency, TF over GST control)"
same,binding signal,[9],"1.04 fold enrichment (6-mer frequency, TF over GST control)"
same,binding signal,[10],"1.13 fold enrichment (6-mer frequency, TF over GST control)"
same,binding signal,[11],"1.08 fold enrichment (6-mer frequency, TF over GST control)"
